# Source: PubChem BioAssay
# Results filed as inconclusive are left out. Activity calls are given as the source filed them.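 The calls were made as follows, unless noted: active = normalized viability below 100% at a tested concentration; inactive = the rest.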
# How the values were obtained:
# [1] = growth inhibition of DIPG glioma cells, dose response, cell-based, SU-DIPG-XVII, MIPE5.0, CellTiter-Glo, qHTS (AID 1347060; cut-off not given, nearly all actives have AC50 up to about 26 µM;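 as to AC50: cells exposed to compound for 48 hours before viability readout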); details: SU-DIPG-XVII viability, CellTiter-Glo ATP luminescence
# [2] = viability loss in pontine glioma line – cell-based, SU-DIPG-XXV, MIPE5.0, CellTiter-Glo, qHTS, dose response (AID 1347065; cut-off not given, nearly all actives have AC50 up to about 26 µM;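 also: cells exposed to compound for 48 hours before ATP readout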); details: CellTiter-Glo ATP luminescence
# [3] = SU-DIPG-XXV glioma cell viability, MIPE5.0 library, qHTS (AID 1347068; cut-off not given, nearly all actives have IC50 up to about 30 µM;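 as to IC50: cells exposed to compound for 48 hours before viability readout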)
# [4] = sensitizers of A549 cells to miR-34 induction, primary screen, imaging, A549 dox-inducible miR-34, nuclei and caspase counts (AID 1347080;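 active = compounds whose cell count with miR-34 switched on is under 0.7 times the count with it off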); details: A549 miR-34 inducible, Hoechst nuclei count, 48 h
# [5] = survival rescue of mitochondrial mutant cells in low glucose, primary screen, MELAS cybrids, Rieske KO mouse fibroblasts, CellTiter-Glo (AID 1508586;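 active = mean z-score across replicates of 1.96 or higher in either the MELAS or the Rieske mutant cell line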;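 also: z relative to plate mean and SD of compound and empty wells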)
# [6] = ovarian cancer cell viability with rucaparib, profiling panel, oncology-focused library, rucaparib conditional (AID 1508598); details: patient-derived ovarian cancer cells, CellTiter-Glo viability, 144 h, stronger effect = lower value
# [7] = LFS_MB_P medulloblastoma growth inhibition, cell-based, chromothripsis tumors, cisplatin or BGB combos (AID 1671449; in the data active = inhibition above about 80%;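 also: cells exposed for 96 hours; 0% = vehicle DMSO and 100% = killing by high DMSO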); details: LFS_MB_P medulloblastoma cells
# [8] = HDN33 neuroblastoma growth inhibition, cell-based, chromothripsis tumors, cisplatin or BGB combos (AID 1671450; in the data active = inhibition above about 80%;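 also: cells exposed to compound for four days; 0% = vehicle DMSO and 100% = cell killing by high DMSO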); details: HDN33 neuroblastoma cells, stronger effect = higher value
# [9] = ICB984 medulloblastoma cell growth inhibition, synergistic combos for chromothripsis tumors, cisplatin or BGB combos (AID 1671451; call rule not given here;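 also: cells exposed for 96 hours before readout; 0% = vehicle DMSO and 100% = killing by high DMSO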); details: ICB984 medulloblastoma cells, drug combinations, stronger effect = higher value
# [10] = LFS_MB_1R medulloblastoma cell growth inhibition, synergistic combos for chromothripsis tumors, cisplatin or BGB combos (AID 1671452; in the data active = inhibition above about 80%;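 also: cells exposed for 96 hours before readout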); details: LFS_MB_1R medulloblastoma cells, stronger effect = higher value
# [11] = HTB85 osteosarcoma cell growth inhibition, synergistic combos for chromothripsis tumors, BGB or cisplatin IC20 combos (AID 1671453; in the data active = inhibition above about 80%;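 also: cells exposed for 96 hours before readout; 0% = vehicle DMSO and 100% = high DMSO killing control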); details: HTB85 osteosarcoma cells, drug combinations, stronger effect = higher value
# [12] = CRL2098 osteosarcoma cell growth inhibition, synergistic combos for chromothripsis tumors, BGB or cisplatin IC20 combos (AID 1671454; in the data active = inhibition above about 80%;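 also: cells exposed for 96 h before readout; 0% = vehicle DMSO and 100% = killing by high DMSO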); details: CRL2098 osteosarcoma cells, drug combinations, stronger effect = higher value
# [13] = HD-MB03 medulloblastoma cell growth inhibition, synergistic combos for chromothripsis tumors, BGB or cisplatin IC20 combos (AID 1671455; in the data active = inhibition above about 83%;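 also: 0% = vehicle DMSO and 100% = high DMSO as cytotoxic control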); details: HD-MB03 medulloblastoma cells, stronger effect = higher value
# [14] = UWB1.289 ovarian carcinoma cell growth inhibition, synergistic combos for chromothripsis tumors, BGB or cisplatin combos (AID 1671456; in the data active = inhibition above about 80%;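 also: cells exposed to compound for four days; 0% = vehicle DMSO and 100% = killing by high DMSO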); details: UWB1.289 ovarian carcinoma cells, stronger effect = higher value
# [15] = LFS_MB_2R medulloblastoma cell growth inhibition, synergistic combos for chromothripsis tumors, cisplatin combos (AID 1671457; in the data active = inhibition above about 80%;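 also: cells exposed to compound for four days before readout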); details: LFS_MB_2R medulloblastoma cells, stronger effect = higher value
# [16] = MDA-MB-436 breast carcinoma cell growth inhibition, synergistic combos for chromothripsis tumors, BGB or cisplatin combos (AID 1671458; call rule not given here;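 also: cells exposed for 96 hours; 0% = vehicle DMSO and 100% = killing by high DMSO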); details: MDA-MB-436 breast carcinoma growth inhibition, drug combinations, stronger effect = higher value
# [17] = UWB1.289_BRCA1 ovarian cancer growth, cell-based, BGB or cisplatin combinations (AID 1671459; in the data active = inhibition above about 80%); details: UWB1.289 BRCA1 ovarian carcinoma, drug combinations, stronger effect = higher value
# [18] = human astrocyte viability loss, single and combined drugs, cytotoxicity control for chromothriptic childhood tumor combination screen, cell-based, BGB or cisplatin IC20 combos (AID 1671460; in the data active = inhibition above about 80%;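 also: cells exposed to compounds for 96 hours before viability readout; 0% = vehicle and 100% = killing control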); details: Human astrocytes, drug combinations, stronger effect = higher value
# [19] = growth inhibition of BT084 medulloblastoma cells, cell-based, ICGC_MB145, cisplatin and BGB IC40 combos (AID 1671461; in the data active = inhibition above about 80%;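 also: cells exposed to drugs for 96 hours; 0% = vehicle DMSO and 100% = high DMSO full killing control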); details: drug combinations, stronger effect = higher value
# [20] = growth inhibition of RCMB18 medulloblastoma cells, cell-based, cisplatin and BGB IC40 combos (AID 1671462; in the data active = inhibition above about 80%;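 also: cells exposed to compound for four days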); details: stronger effect = higher value
# [21] = growth inhibition of CRL1545 osteosarcoma cells, cell-based, cisplatin and BGB IC20 combos (AID 1671464; in the data active = inhibition above about 80%;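 also: cells exposed to compound for 96 hours before readout; 0% = vehicle DMSO and 100% = high DMSO killing control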); details: stronger effect = higher value
# [22] = measured here: combination with BGB IC40, at 0.05 µM
# [23] = measured here: with BGB IC20 combination, at 0.5 µM
# [24] = measured here: with cisplatin IC20 combination, at 0.5 µM
# [25] = measured here: combination with cisplatin, at 0.5 µM
# [26] = measured here: combination with cisplatin, at 5 µM
smiles,measurement,setting,value
Nc1nc(OC(c2ccc(-c3cccc(F)c3)cc2)C(F)(F)F)cc(-c2ccc(C[C@H](N)C(=O)O)cc2)n1 (stereo not given in full),outcome,[1],inactive
same,outcome,[2],inactive
same,outcome,[3],inactive
C=CC(=O)N[C@H]1CN(c2nc(Nc3cn(C)nc3OC)c3ncn(C)c3n2)C[C@@H]1F,AC50,[1],18.6 µM (active)
same,AC50,[2],20.9 µM (active)
same,IC50,[3],16.6 µM (active)
COc1ccc(-n2c(SCCCN3C(=O)c4cccc5cccc(c45)C3=O)nnc2-c2ccncc2)cc1,outcome,[1],inactive
same,outcome,[2],inactive
same,outcome,[3],inactive
same,fold change,"[4]; stronger effect = lower value, cell number ratio, induced over uninduced",0.884 (inactive)
same,fold change,[4]; measured here: relative caspase fold change +Dox/-Dox,0.42
same,cell count,"[4]; measured here: total cells with miR-34 induction, stronger effect = lower value",6580
same,cell count,[4]; measured here: total cells without miR-34 induction,7440
same,z-score,"[5]; MELAS cybrid survival, CellTiter-Glo 48 h, stronger effect = higher value",-0.376 (inactive)
same,z-score,"[5]; Rieske KO mouse fibroblast survival, CellTiter-Glo 72 h",1.13
same,viability,"[6]; at 0.000305 µM, OCI-C5x cells, with rucaparib 10 µM, 100% = cells with rucaparib alone",118% (inactive)
same,viability,"[6]; at 0.000305 µM, OCI-C5x cells, without rucaparib",116% (inactive)
same,viability,"[6]; at 0.000305 µM, OCI-P5x cells, with rucaparib 20 µM, 100% = cells with rucaparib alone",101% (inactive)
same,viability,"[6]; at 0.000305 µM, OCI-P5x cells, without rucaparib",100% (inactive)
same,viability,"[6]; at 0.00122 µM, OCI-C5x cells, with rucaparib 10 µM, 100% = cells with rucaparib alone",120% (inactive)
same,viability,"[6]; at 0.00122 µM, OCI-C5x cells, without rucaparib",121% (inactive)
same,viability,"[6]; at 0.00122 µM, OCI-P5x cells, with rucaparib 20 µM, 100% = cells with rucaparib alone",101% (inactive)
same,viability,"[6]; at 0.00122 µM, OCI-P5x cells, without rucaparib",99.9% (active)
same,viability,"[6]; at 0.00488 µM, OCI-C5x cells, with rucaparib 10 µM, 100% = cells with rucaparib alone",117% (inactive)
same,viability,"[6]; at 0.00488 µM, OCI-C5x cells, without rucaparib",117% (inactive)
same,viability,"[6]; at 0.00488 µM, OCI-P5x cells, with rucaparib 20 µM, 100% = cells with rucaparib alone",94.7% (active)
same,viability,"[6]; at 0.00488 µM, OCI-P5x cells, without rucaparib",104% (inactive)
same,viability,"[6]; at 0.0195 µM, OCI-C5x cells, with rucaparib 10 µM, 100% = cells with rucaparib alone",125% (inactive)
same,viability,"[6]; at 0.0195 µM, OCI-C5x cells, without rucaparib",121% (inactive)
same,viability,"[6]; at 0.0195 µM, OCI-P5x cells, with rucaparib 20 µM, 100% = cells with rucaparib alone",102% (inactive)
same,viability,"[6]; at 0.0195 µM, OCI-P5x cells, without rucaparib",101% (inactive)
same,viability,"[6]; at 0.0781 µM, OCI-C5x cells, with rucaparib 10 µM, 100% = cells with rucaparib alone",125% (inactive)
same,viability,"[6]; at 0.0781 µM, OCI-C5x cells, without rucaparib",118% (inactive)
same,viability,"[6]; at 0.0781 µM, OCI-P5x cells, with rucaparib 20 µM, 100% = cells with rucaparib alone",95.3% (active)
same,viability,"[6]; at 0.0781 µM, OCI-P5x cells, without rucaparib",98.1% (active)
same,viability,"[6]; at 0.313 µM, OCI-C5x cells, with rucaparib 10 µM, 100% = cells with rucaparib alone",138% (inactive)
same,viability,"[6]; at 0.313 µM, OCI-C5x cells, without rucaparib",130% (inactive)
same,viability,"[6]; at 0.313 µM, OCI-P5x cells, with rucaparib 20 µM, 100% = cells with rucaparib alone",95.5% (active)
same,viability,"[6]; at 0.313 µM, OCI-P5x cells, without rucaparib",77.9% (active)
same,viability,"[6]; at 1.25 µM, OCI-C5x cells, with rucaparib 10 µM, 100% = cells with rucaparib alone",129% (inactive)
same,viability,"[6]; at 1.25 µM, OCI-C5x cells, without rucaparib",128% (inactive)
same,viability,"[6]; at 1.25 µM, OCI-P5x cells, with rucaparib 20 µM, 100% = cells with rucaparib alone",89.8% (active)
same,viability,"[6]; at 1.25 µM, OCI-P5x cells, without rucaparib",77.7% (active)
same,viability,"[6]; at 5 µM, OCI-C5x cells, with rucaparib 10 µM, 100% = cells with rucaparib alone",113% (inactive)
same,viability,"[6]; at 5 µM, OCI-C5x cells, without rucaparib",123% (inactive)
same,viability,"[6]; at 5 µM, OCI-P5x cells, with rucaparib 20 µM, 100% = cells with rucaparib alone",98.5% (active)
same,viability,"[6]; at 5 µM, OCI-P5x cells, without rucaparib",86.5% (active)
same,inhibition,"[7]; at 0.5 µM, stronger effect = higher value",9.82% (inactive)
same,inhibition,"[7]; measured here: combination with BGB IC20, at 0.005 µM",9.58%
same,inhibition,"[7]; measured here: combination with BGB IC40, at 0.005 µM",-35.2%
same,inhibition,[7]; [22],-11%
same,inhibition,"[7]; measured here: combination with cisplatin, at 0.5 µM, stronger effect = higher value",82.2%
same,inhibition,"[7]; measured here: combination with cisplatin, at 5 µM, stronger effect = higher value",-43.7%
same,inhibition,"[8]; BGB combo, at 5 µM",-3.81%
same,inhibition,[8]; at 0.5 µM,4% (inactive)
same,inhibition,"[8]; cisplatin combo, at 5 µM",14.9%
same,inhibition,[8]; [23],-3.11%
same,inhibition,[8]; [24],10.7%
same,inhibition,"[8]; single agent, at 5 µM",26.4%
same,inhibition,"[9]; BGB IC20 combo, at 0.005 µM",-14.7%
same,inhibition,"[9]; BGB IC40 combo, at 0.005 µM",-33.9%
same,inhibition,"[9]; BGB IC40 combo, at 0.05 µM",-28.6%
same,inhibition,[9]; at 0.5 µM,-17.9% (inactive)
same,inhibition,"[9]; cisplatin combo, at 0.05 µM",-33.7%
same,inhibition,"[9]; cisplatin combo, at 0.5 µM",-25.4%
same,inhibition,"[9]; cisplatin combo, at 5 µM",-32.6%
same,inhibition,"[9]; measured here: 5 uM single agent, at 5 µM",-15.5%
same,inhibition,[10]; at 0.5 µM,-13.2% (inactive)
same,inhibition,[10]; [22],-35.9%
same,inhibition,[10]; [25],-19.9%
same,inhibition,[10]; [26],-31.3%
same,inhibition,[11]; at 0.5 µM,-0.55% (inactive)
same,inhibition,"[11]; measured here: with BGB IC20, at 0.5 µM",6.74%
same,inhibition,"[11]; measured here: with BGB IC20, at 5 µM",0.541%
same,inhibition,"[11]; measured here: with cisplatin IC20, at 0.5 µM",-17.9%
same,inhibition,"[11]; measured here: with cisplatin IC20, at 5 µM",-0.549%
same,inhibition,"[11]; single agent, at 5 µM",19.7%
same,inhibition,[12]; at 0.5 µM,-27.6% (inactive)
same,inhibition,"[12]; measured here: combination with BGB at IC20, at 0.5 µM",-23.3%
same,inhibition,"[12]; measured here: combination with cisplatin at IC20, at 0.5 µM",-22.2%
same,inhibition,[13]; at 0.5 µM,-0.19% (inactive)
same,inhibition,"[13]; measured here: combo with BGB at IC20, at 0.5 µM",-1.2%
same,inhibition,"[13]; measured here: combo with cisplatin at IC20, at 0.5 µM",6.56%
same,inhibition,[14]; at 0.5 µM,1.01% (inactive)
same,inhibition,"[14]; measured here: inhibition with BGB combination, at 0.05 µM",-4.64%
same,inhibition,"[14]; measured here: inhibition with cisplatin combination, at 0.05 µM",-4.19%
same,inhibition,[15]; at 0.5 µM,-15% (inactive)
same,inhibition,[15]; [25],-8.95%
same,inhibition,[15]; [26],-20.5%
same,inhibition,[16]; at 0.5 µM,-5.31% (inactive)
same,inhibition,"[16]; measured here: BGB combination, at 0.5 µM",-12%
same,inhibition,"[16]; measured here: BGB combination, at 5 µM",-10.9%
same,inhibition,"[16]; measured here: cisplatin combination, at 0.5 µM",-2.01%
same,inhibition,"[16]; measured here: cisplatin combination, at 5 µM",-2.78%
same,inhibition,"[17]; BGB combination, concentration series, at 5 µM",7.08%
same,inhibition,[17]; at 0.5 µM,1.18% (inactive)
same,inhibition,"[17]; cisplatin combination, concentration series, at 5 µM",13.2%
same,inhibition,[18]; at 0.5 µM,16% (inactive)
same,inhibition,"[18]; measured here: combo with BGB IC20, at 0.5 µM",24.6%
same,inhibition,"[18]; measured here: combo with cisplatin IC20, at 0.5 µM",15.9%
same,inhibition,[19]; at 0.5 µM,3.66% (inactive)
same,inhibition,"[19]; cisplatin combination, at 0.5 µM",8.14%
same,inhibition,"[19]; cisplatin combination, at 5 µM",-2.96%
same,inhibition,"[19]; measured here: BGB IC40 combination 0.05 uM, at 0.05 µM",15.7%
same,inhibition,"[19]; single agent, at 5 µM",-22%
same,inhibition,[20]; at 0.5 µM,-7.05% (inactive)
same,inhibition,"[20]; cisplatin combo, at 5 µM",17.7%
same,inhibition,"[20]; measured here: BGB IC40 combination, at 0.05 µM",-27.1%
same,inhibition,[20]; [25],26.9%
same,inhibition,"[20]; single agent, at 5 µM",-22.4%
same,inhibition,[21]; at 0.5 µM,-5.28% (inactive)
same,inhibition,[21]; [23],-6.44%
same,inhibition,[21]; [24],-4.7%
same,inhibition,"[21]; single agent, at 0.05 µM",-13.5%
same,inhibition,"[21]; single agent, at 5 µM",7.92%
